# Pf growth 48h: Primary qHTS for delayed death inhibitors of the malarial parasite plastid, 48 hour incubation. P. falciparum luciferase growth in erythrocytes, 48 h. Potency, µM (top dose mostly 28.7 µM), for inactives: top-dose activity change, negative = inhibition, usual class: inhibitors. 310,000 tested, 5.9% active. AID 504832, 2011; also: potency is read from the fitted curve at half-maximal effect; % is scaled to controls: 0 for no effect and ±100 for the full control effect
#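 Luciferase-expressing P. falciparum in infected erythrocytes (2% hematocrit, 0.1% parasitemia final) in RPMI 1640/0.5% Albumax were exposed to compound for 48 hours at 37 C, 5% CO2; growth read as luminescence.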
# AMA1 RON2 block: qHTS for Inhibitors of AMA1-RON; Towards Development of Antimalarial Drug Lead: Primary Screen; Plasmodium falciparum AMA1 (3D7) - RON2 peptide interaction; AlphaScreen AMA1-biotinylated RON2 peptide binding; Potency, µM (titrated, usually from 58.2 µM), without a hit: top-dose activity change, negative = inhibition, actives largely listed as inhibitors; 360,000 tested, 0.2% active;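 also: potency is read from the fitted curve at half-maximal effect; 0% = vehicle wells and -100% = peptide control; nearly all actives have a fitted effect of over 45% in size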
#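 AMA1 (3D7) with his tag at 25 nM final met compounds first, then biotinylated RON2 peptide at 25 nM; detection used donor plus acceptor beads, 10 µg/mL apiece, read by AlphaScreen after 30 min at room temperature.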
# HCV inh: qHTS Assay for Inhibitors of Hepatitis C Virus (HCV); Huh7.5.1 HCVcc-Cre infection, luciferase reporter, 44 h; Potency, µM (highest dose often 41.8 µM), inactives show at the top dose activity change, negative = inhibition, usual class: inhibitors; 340,000 tested, 3.4% active; AID 651820, 2012; also: potency is read from the fitted curve at half-maximal effect; % is scaled to controls: 0 for no effect and ±100 for the full control effect
#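 HCVcc-Cre virus at an moi near 0.5 was added right after compound to cells cultured 4 h from seeding (1,000 cells/well). Luciferase activity was determined 44 h later, 15 min after substrate addition at RT.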
# CHX counter: Cycloheximide Counterscreen for Small Molecule Inhibitors of Shiga Toxin | cell reporter, cycloheximide protein synthesis inhibition counterscreen | max response, % | 300,000 tested, 12% active; in the data active = max response mostly above about 13%, no sharp cut-off; inactive = mostly below about 14%; also: read at 38.3 µM for the half of the compounds with a filed dose; 0% is about no effect
# Pf growth 96h: Primary qHTS for delayed death inhibitors of the malarial parasite plastid, 96 hour incubation. P. falciparum luciferase reporter growth, 96 h. Potency, µM (highest dose often 28.7 µM), for inactives: at the highest dose activity change, negative = inhibition, actives largely listed as inhibitors. 320,000 tested, 6.9% active; also: potency is read from the fitted curve at half-maximal effect; % is scaled to controls: 0 for no effect and ±100 for the full control effect
#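 P. falciparum expressing integrated firefly luciferase, in erythrocytes at 2% hematocrit, 0.05% parasitemia, incubated with compounds 96 h at 37 C, 5% CO2. Growth inhibition read as loss of luminescence; two-generation exposure targets delayed-death apicoplast inhibitors.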
# Shiga inhibitor: A qHTS for Small Molecule Inhibitors of Shiga Toxin | Vero cells, Shiga toxin protein synthesis inhibition reporter | inhibition, % at 38.7 µM | 290,000 tested, 9.2% active | AID 2315, 2010; in the data active = inhibition mostly above about 28%, no sharp cut-off; inactive = mostly below about 43%; also: 0% is about no effect
# Starred values were filed as active, the others as inactive; ? = inconclusive; nt = no result shown; + = active, no number; [ ] = dose if it differs, or a comment. A selection: hits, their analogues and other compounds. The true share with any hit is near 21%. Unless noted, calls follow the shape of the dose curve; as a rule, active = well fitted curve in the direction sought with a large enough effect; inconclusive = small, poorly fitted or top-dose-only effect, or another doubt; inactive = no such curve, though single readings can be large; an effect the other way counts as inactive or inconclusive.
SMILES,Pf growth 48h,AMA1 RON2 block,HCV inh,CHX counter,Pf growth 96h,Shiga inhibitor
Cc1ccc(CSc2[nH]c(=O)ncc2C)cc1,17%,-8%,7%,-2,7%,13
CC(=O)NC12CC3CC(C1)CC(C(=O)OCC(=O)NC(=O)c1cccn1C)(C3)C2,20%,20%,4%,20*,nt,70
CCN(CC)S(=O)(=O)c1csc(C(=O)Nc2ccccn2)c1,49%,12%,?,22*,86%,+
Cn1c2c(c(=O)n(C)c1=O)CS(=O)c1ccccc1N2 (configuration not stated),nt,-3%,nt,nt,nt,nt
O=C(CSc1nc(=O)n(CCN2CCOCC2)c2c1CCCC2)Nc1ccc(F)cc1F,?,-10%,9%,nt,-8%,nt
Cc1c(NC(=O)OCCNC(=O)COc2c(Cl)cccc2Cl)sc(=S)n1C,?,37%,-17%,4,9.3µM*,-5
Cn1c(NC(=O)c2cc(-c3ccc4c(c3)OCO4)nc3ccccc23)cc(=O)n(C)c1=O,1%,32%,13%,43*,104%,31
CCc1nc2ccc(C(=O)NCc3ccc(OC)cc3)cn2c1N(CC)CCOC,nt,14%,nt,nt,nt,nt
O=C(CN1CCCC1)Nc1ccc(NC(=O)Nc2ccccc2)cc1,-3%,2%,1%,39*,nt,54*
CCOC(=O)c1ccc(NC(=O)CCc2nnc3ccc(N4CCCC4)nn23)cc1,-19%,7%,-9%,1,3%,-10
Cc1csc(=O)n1CC(=O)OCC(=O)c1ccc(Br)cc1,-2%,-10%,16%,nt,22%,nt
COc1cccc(NS(=O)(=O)c2cc3c(cc2C)N(C(C)=O)CCO3)c1,-13%,-9%,-18%,-1,?,-1
COC(=O)C1=Cc2cc(OC)cc([N+](=O)[O-])c2OC1N1CCOCC1 (configuration not stated),?,-3%,15%,-3,-5%,-19
O=C(NCc1ccco1)c1cnc2ccccn2c1=O,19%,-1%,18%,2,-9%,-6
Cc1ccc(/C=N/N2CCN(Cc3ccc(Cl)cc3)CC2)o1,nt,-11%,-4%,8,?,26
Cc1ccccc1-c1cnc(C(O)c2ccc(F)c(F)c2)[nH]1 (configuration not stated),nt,-1%,nt,nt,nt,nt
CCC(C)NC(=O)C(Cc1ccccc1)NS(=O)(=O)c1ccc2c(c1)CCC(=O)N2 (configuration not stated),?,-1%,12%,12,?,-2
CCOC(=O)C1=C(C)N=c2s/c(=C/c3ccccc3)c(=O)n2C1c1ccc(OC)c(OC)c1 (configuration not stated),?,-3%,-4%,-4,?,-9
CCOc1cc2[nH]c(=S)n(Cc3ccc(C(=O)NCCN(CC)CC)cc3)c(=O)c2cc1OCC,2.6µM*,54%,?,-1,-22%,-15
CCCCn1c(O)c(C(=O)/C=C/c2ccc3c(c2)OCO3)c(=O)[nH]c1=O,?,22%,-8%,0,-20%,-24
CCCc1cc(=O)[nH]c(SCC(=O)Nc2cc(S(=O)(=O)N(CC)c3ccccc3)ccc2Cl)n1,nt,-24%,-7%,nt,nt,nt
Cc1nn(-c2ccc(Cl)cc2)c2[nH]c(CCl)cc(=O)c12,?,-12%,-1%,-3,-11%,-10
COc1ccc(NC(=O)CNS(=O)(=O)c2ccccc2)cc1Cl,-3%,26%,-12%,14*,48%,4
CCc1ccc(CN(C(=O)c2cc3ccccc3oc2=O)C2CCS(=O)(=O)C2)cc1 (configuration not stated),-3%,-6%,7%,27*,13%,72*
CC(C)(C)c1ccc(OCC(=O)N(Cc2cccs2)C2CCS(=O)(=O)C2)cc1 (configuration not stated),?,-6%,-3%,-2,?,-4
SMILES,Pf growth 48h,AMA1 RON2 block,HCV inh,CHX counter,Pf growth 96h,Shiga inhibitor
CC(C)(O)C#Cc1ccc(C(=O)Nc2ccc3c(c2)OCO3)s1,160%,32%,?,58*,?,107*
Cc1cc(-n2c(C)cc(C(=O)CN3C(=O)NC4(CCCCC4C)C3=O)c2C)no1 (configuration not stated),2.3µM*,-1%,?,-1,-6%,9
CCOC(=O)N1CCN(C(=O)CSc2ccc(C(=O)OC)cc2[N+](=O)[O-])CC1,-19%,-7%,-9%,-2,4.7µM*,-17
C=CCNC(=S)NNC(=O)COc1ccc(Br)cc1,2%,42%,-2%,4,5.9µM*,2
O=C(NC1CCCC1)C(c1ccc(F)cc1)N(Cc1ccc(F)cc1)C(=O)CCl (configuration not stated),0%,12%,?,-2,-13%,-4
O=c1cc(-c2ccccc2)nc2cc(-c3ccc(Br)cc3)[nH]n12,?,12%,16%,9,370%,12
COC(=O)c1ccc(NC(=O)Cn2nnc3ccccc32)cc1,96%,0%,1%,38*,5.2µM*,67*
COc1cc(NC(=O)c2cc(OC)c(OC)c(OC)c2)c2ncccc2c1,nt,9%,10µM*,nt,nt,nt
COc1ccc(CC(=O)NCc2ccc(Cl)cc2)cc1S(=O)(=O)N1CCOCC1,?,2%,14%,nt,?,nt
C#CCOc1ccc(/C=C2/C(=O)ON=C2C)cc1Br,19%,-15%,6%,11,0%,18
CCOC(=O)Cn1nnnc1CN(Cc1ccccc1)Cc1cc2cc(CC)ccc2[nH]c1=O,-14%,20%,3%,-2,12µM*,3
Nc1nnc(SCc2ccc([N+](=O)[O-])cc2)s1,12%,13%,-1%,8.0*,12%,22
CCOc1cc(N2CCOCC2)c(OCC)cc1NC(=O)c1ccc2ccccc2n1,13µM*,-19%,?,28*,?,53*
Cc1nc2ccc(NC(=S)NC(C)C)cc2nc1C,33%,-8%,-7%,20*,?,12
Cc1cc(-c2nc3ncccc3o2)ccc1NC(=O)CC(C)C,8%,0%,7%,7,4.1µM*,10
COC(=O)c1ccc(CN2C(=O)C(C)ON=C2c2ncccc2C)o1 (configuration not stated),nt,38%,nt,nt,nt,nt
